Laboratory results reported in PubChem BioAssay (NCI).
The panel holds about 83,000 compounds, 20% with a hit somewhere; the sample as a whole holds those more often.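 Results are percent growth after 48 hours of single-concentration exposure. 100 means growth as in untreated cells, lower positive values show inhibition; negative values down to -100 show cell death.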 Unmarked numbers belong to inactive results. Active and inactive are the calls of the source. The calls were made as follows: active = growth percent below 10; inactive = the rest.

Each compound was assayed on HL-60(TB) leukemia (assay: NCI-60 one-dose screen, 48 h (100 = growth as untreated, 0 = no growth, -100 = all killed)). Conditions: 10 µM unless noted.

SMILES	growth
O=C(Nc1ccc(Cl)cc1)c1cc2cc(F)ccc2cc1O	-4.75% (active)
CN1[C@@H]2CC[C@H]1/C(=C\c1ccccc1)C1=C2[C@@H](c2ccccc2)C(C#N)=C(N)O1	60.4%
COc1ccc(CN2c3ccccc3Sc3ccccc32)c(F)c1	-27% (active)
O=C1/C(=C/c2c[nH]c(=O)[nH]c2=O)SC(=S)N1Cc1ccccc1	99.3%
CCCCNCC(=O)Nc1ccc(C(=O)OCC)cc1	86.9%
O=C1NC(=S)NC(=O)C1CC(=O)n1c(-c2ccccc2)nc2ccccc21	104%
CC1(C)CC(=O)c2c(ccc(C(=O)C[C@H](N)CO)c2N)O1	44.8%
OCCN1CCN(c2nc(Nc3ccc(-c4nc5ccccc5[nH]4)cc3)c3cn[nH]c3n2)CC1	-65.8% (active)
C/C=C/c1cc2c(c(=O)o1)C(=O)[C@@H](O)[C@H](C)O2	-22% (active)
CC(=O)Nc1cc(F)cc(C(F)(F)F)c1Cl	100%
O=C(/C=C/c1ccccc1)c1cccc2ccccc12	33.7%
O=C(CSc1ccc2nnc(-c3cccc(F)c3)n2n1)Nc1ccc2c(c1)OCO2	78.9%
COc1cc(/C=C/C(=O)/C=C/c2cc(OC)c3c(c2)OCO3)cc2c1OCO2	68.6%
COc1ccc2c(CCCC(c3ccccc3)c3ccccc3)c3[n+](cc2c1OC)CCc1cc2c(cc1-3)OCO2	-30.9% (active)
CS(=O)(=O)c1ccc(-c2cc3c(oc2=O)-c2ccccc2OC3O)cc1 (stereo not given)	93.5%
CC1SC(N)=NC1=O (stereo not given)	104%
O=S(=O)(Cc1ccccc1)c1ccccc1	96.5%
CCCCCCCCNC(=O)C(C)C	99.7%
CCN(CC)CCC(C(=O)O)(c1ccccc1)c1ccccc1	93.5%
CCOC(=O)Nc1ccc2c(c1)C(=O)N(CCOC)c1ccccc1O2	-17.1% (active)

SMILES	growth
O=S(=O)(Cc1ccccc1)c1nc2ccccc2s1	16.9%
NC(=O)NCC1CCCCC1	91.3%
C=C1C(=O)O[C@H]2[C@H]1CC/C(CNC(=O)/C=C/c1ccc(Br)cc1)=C\CC[C@@]1(C)O[C@@H]21	-15.8% (active)
CCCn1cc(/C=N\N=C2\C(=O)Nc3ccc(C)cc32)c2ccccc21	-22.6% (active)
CC(C)C[C@H](NC(=O)Cn1ccc(NCc2ccccc2)cc1=O)B(O)O	3.72% (active)
CCCCOC(=O)c1ccccc1O	93.2%
O=C1/C(=C/c2ccc(Cl)cc2)CCC/C1=C\c1ccc(Cl)cc1	83%
CC(C)(C)CC(C)(C)Cc1ccc(OCCOCC[N+](C)(C)Cc2ccccc2)cc1	-52.6% (active)
COc1cc2nc(N3CCCC3)nc(Nc3ccccc3)c2cc1OC	-53.9% (active)
O=C(N/N=C\c1c(O)ccc2ccccc12)C1CC1	1.22% (active)
C=C(C=O)C1CCC2(C(=O)O)CCC3(C)C(CCC4C5(C)CCC(O)C(C)(C)C5CCC43C)C12 (stereo not given)	6.38% (active)
COC(=O)/C(CCC=C(C)C)=C1\[C@@H](OC(C)=O)C[C@@]2(C)[C@H]1C/C(=N/O)[C@H]1[C@@]3(C)CC/C(=N\O)[C@@H](C)[C@@H]3CC[C@@]12C	89.3%
COc1ccc(NC(=O)/C=C/c2ccc(NC(=O)N3CCCC3)cc2)cn1	102%
NC(=O)N1N=C(c2ccc(Cl)cc2)CC1c1cn(-c2ccccc2)nc1-c1ccc(Cl)cc1 (stereo not given)	80.9%
CCCCCCn1c(-c2ccc(C(=O)O/N=C(\N)c3ccc(OC)cc3)cc2)nc(-c2ccccc2)c1-c1ccccc1	-58% (active)
COc1cc(-c2nccc3[nH]c(-c4ccc5cc[nH]c5c4)nc23)cc(OC)c1OC	-48.7% (active)
O=C(CSc1nccc(Nc2cccc3ccccc23)n1)c1ccc(Cl)cc1	99.2%
CC(C)n1nc(-c2ccc3oc(N)nc3c2)c2c(N)ncnc21	11.4%
CN1C(=O)N(C)C2C1NN=c1s/c(=C\c3ccccc3)c(=O)n12 (stereo not given)	16.9%
COc1cc(NC(C)CCCN)c2ncccc2c1Sc1ccc(Cl)cc1 (stereo not given)	81.3%
